In PubChem BioAssay (NCI):
Where “and” joins values, the source holds several entries; their conditions need not be identical. Equal entries are not always repeated. About 83,000 compounds went through this panel and 20% of them were active in at least one assay; those are over-represented in the sample as a whole.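 Compound tested at a single concentration for 48 hours in 96-well plates; a percent growth value below 10 was scored as active.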 Calls of active or inactive are those of the source.

Test system: MDA-MB-468 breast
Experiment: NCI-60 one-dose screen, 48 h (100 = growth as untreated, 0 = no growth, -100 = all killed)
Details: 10 µM unless noted

SMILES	growth
CC[n+]1ccc2c(c1)C(=O)c1nccc3c1c-2nc1ccccc13	-52.3% (active)
CCOC(=O)c1cnc2c(C)cccc2c1Nc1ccc(C(C)=O)cc1	-71.2% (active)
CN(C)c1ccc(C(=S)c2ccc(N(C)C)cc2)cc1	-12.3% (active)
Cc1ccc2nc(N)nnc2c1	102% (inactive)
CC(/C=C1\SC(=S)N(CC(=O)NC(Cc2c[nH]c3ccccc23)C(=O)O)C1=O)=C\c1ccccc1 (configuration not stated)	95.1% (inactive)
CCCCCCC/C=C/[C@H]1O[C@]23C(=O)C[C@@]4(C[C@@H](OC5OC(CO)C(O)C(O)C5O)C[C@@H]4[C@H]2C=C1C)OC3=O (some centres not stated)	25.7% (inactive)
COc1ccc(-n2ncc3c2ccc2cc(S(=O)(=O)c4ccccc4)c(=O)n(C)c23)cc1	94.5% (inactive)
Cc1scc2c1N(C(=O)CN1CCN(C)CC1)c1ccccc1NC2=O	101% (inactive)
O=[N+]([O-])c1ccc(Oc2cccc(C(F)(F)F)c2)c([N+](=O)[O-])c1	-8.95% (active)
O=S(=O)(NCCNc1cc(-c2cn(-c3ccccc3)nc2-c2ccccc2)ccn1)c1cccc2ccccc12	36.6% (inactive)
CCN(CC)CCCNC(=O)c1c2c(n3ccccc13)C(=O)c1ncccc1C2=O	-70.1% (active)
O=c1c2cccc(F)c2sc2c(NCCCNCCO)nc3ccccc3c12	-18.3% (active)
CC(O)(CO)c1ccccc1 (configuration not stated)	99.6% (inactive)
CCOC(=O)C1=C(C(=O)c2ccc(Br)cc2)C(c2ccc(Br)cc2)NC(=S)N1 (configuration not stated)	103% (inactive)
N#Cc1ccccc1OCC(=O)Nc1nc2c(s1)COc1ccccc1-2	98.7% (inactive)
COc1cc2oc(-c3cccc(NC(=O)c4ccc5c(c4)OCO5)c3)cc(=O)c2c(OC)c1OC	75.5% (inactive)
Cc1cc2c(C)c3cc(C)c(N)cc3nc2cc1N	-5.78% (active)
O=C(/C=C\c1ccc2ccccc2n1)c1cc(Cl)ccc1O	107% (inactive)
O=C(Nc1ccc(Cl)cc1)c1cc2ccccc2cc1OP(=O)(O)O	71.3% (inactive)

SMILES	growth
O=C(CNS(=O)(=O)Cc1ccccc1)NNc1ccccc1	79.4% (inactive)
CCC(=C(c1ccc(OCCN(CC)CC)cc1)c1ccc(OCCN(CC)CC)cc1)c1ccc(Cl)cc1	-79.1% (active)
Cc1cc(O[C@@H]2O[C@@H](C)[C@H](O)[C@@H](O)[C@H]2O)c2c3c(c(O[C@@H]4O[C@@H](C)[C@H](O)[C@@H](O)[C@H]4O)cc2c1)C(=O)c1c(O)cccc1C3=O	67.5% (inactive)
O=C(Nc1nc2ccccc2s1)c1ccc(F)cc1	94.1% (inactive)
COc1cc(C2CC(c3cccc(Nc4ccnc5cc(Cl)ccc45)c3)=NN2c2ccc(Cl)cc2)cc(OC)c1OC (configuration not stated)	74.4% (inactive)
O=C(/C=C/c1csc(Br)n1)NO	19% (inactive)
C=CC(=O)Nc1cccc(C)c1Nc1cc(-c2cccnc2Cc2c(C)c(OC)cc(OC)c2C)ncn1	19.5% (inactive)
C/C=C/CC(C)C(O)[C@H](NC(=O)[C@@H]1CCCN1C(=O)[C@](C)(CC)NC(=O)CCCCCCCCC)C(=O)N[C@@](C)(CC)C(=O)N[C@@H](CCC(N)=O)C(=O)N[C@H](CCC(N)=O)C(=O)NC(C)(C)C(=O)NC(C)(C)C(=O)N[C@@H](CCC(N)=O)C(=O)N[C@H](CC(C)C)C(=O)N[C@H](CO)CC(C)C (some centres not stated)	-10.2% (active) and -64% (active)
CCN(CC)CCOc1nc2ccc(OC)cc2c2c1-c1ccc(OC)cc1C2=O	51.9% (inactive)
CC(=O)ON1CCCC(P(=O)(OCOC(=O)C(C)(C)C)OCOC(=O)C(C)(C)C)C1=O (configuration not stated)	-21.2% (active)
COc1ccc(C2C=C(c3ccc(Cl)cc3)N=C3SC=C(C)N32)c(Br)c1 (configuration not stated)	8.58% (active)
CCOC(=O)/C(=C/c1ccccc1)C(=O)c1ccccc1	85.6% (inactive)
C(=C\c1cn(-c2ccccc2)nc1-c1ccccc1)/c1nnc(-c2c[nH]c3ccccc23)o1	87.1% (inactive)
NC(=S)N/N=C1\CCCC(C(F)(F)F)C1 (configuration not stated)	31.3% (inactive)
CC1(c2ccc(Br)cc2)NC(=O)NC1=O (configuration not stated)	110% (inactive)
O=S1(=O)C=C(c2ccccc2)C(c2ccccc2)=C1	-68.5% (active)
Cc1ccc(N)cc1S(=O)(=O)O	127% (inactive) and 110% (inactive)
O=C1c2ccccc2C(=O)N1/N=C/c1ccc2c(c1)OCO2	103% (inactive)
